Test results published in PubChem BioAssay (EPA / NIEHS).
Records with an inconclusive call do not appear. A structure can be active in one record and inactive in another. The source made the active and inactive calls. How the source made its calls: active means hit-call score of the fitted dose curve at least 0.9, where 1 is the maximum; inconclusive means response in the unintended direction; inactive means score below 0.9.

What follows are compounds tested against human Thyroid Receptor alpha (THRa1), THRA (gene 7067) (UniProt P10827) (assay: ATG_THRa1_TRANS: Attagene TRANS-FACTORIAL HepG2 Assay for human Thyroid Receptor alpha (THRa1) (AID 2283014)).
Experimental: ATG_TRANS is a cell-based, multiplexed-readout assay that uses HepG2, a human liver cell line, with measurements taken at 24 hours after chemical dosing in a 24-well plate.ATG_THRa1_TRANS is one of 30 assay component(s) measured or calculated from the ATG_TRANS assay. It is designed to make measurements of mRNA induction, a form of inducible reporter, as detected with fluorescence intensity signals by Reverse transcription polymerase chain reaction (RT-PCR) and Capillary electrophoresis technology.Data from the assay component ATG_THRa1_TRANS was analyzed into 1 assay endpoint. This assay endpoint, ATG_THRa1_TRANS, was analyzed in the positive analysis fitting direction relative to DMSO as the negative control and baseline of activity. Using a type of inducible reporter, measures of mRNA for gain-of-signal activity can be used to understand the reporter gene at the transcription factor-level as they relate to the gene THRA. Furthermore, this assay endpoint can be referred to as a primary readout, because this assay has produced multiple assay endpoints where this one serves a reporter gene function. To generalize the intended target to other relatable targets, this assay endpoint is annotated to the nuclear receptor intended target family, where the subfamily is non-steroidal.
Human liver HepG2 cells are transiently transfected with multiple reporter transcription units (MRTUs) in 6-well plates using FuGene 6 reagent (Roche; 3 ml FuGene/1 mg DNA). The MRTU constructs are regulated by a cis-regulating element (promoter). […] A major difference between the CIS and TRANS system is that in CIS activities of endogenous TFs are measured, whereas the TRANS assay evaluates changes in activities of exogenous, chimeric NR-Gal4 proteins. […] At the end of 24 hour incubation, total RNA was isolated using TriZol reagent (Invitrogen). The isolated RNA is then reverse-transcribed using oligo(dT) primer and Mo-MLV reverse transcriptase (Invitrogen) with DNAse I (Ambion) treatment for 30 min. The one-tenth of the produced cDNA was amplified by PCR using Taq DNA polymerase (Invitrogen) and two reporter sequence-specific primers. The PCR products were fluorescently labeled by primer extension with 6-arboxyfluorescein (6-FAM) 5'-labeled reporter sequence-specific primer (2 min at 95 C, 20 s at 68 C and 10 min at 72 C) and these products were digested with 5U of HpaI (New England Biolabs) for 2h at 37 C. The fragments were purified using Qiaquick PCR columns (Qiagen), analyzed on an ABI 3130xL genetic analyzer (Applied Biosystems) with peak positions identified by using a set of X-rhodamine (ROX)-labeled MapMarker1000 molecular weight standards (BioVentures). The raw capillary electrophoresis data was processed using Attagraph software (Attagene).

human Thyroid Receptor alpha (THRa1), THRA (gene 7067), sequence (P10827 whole entry, looked up): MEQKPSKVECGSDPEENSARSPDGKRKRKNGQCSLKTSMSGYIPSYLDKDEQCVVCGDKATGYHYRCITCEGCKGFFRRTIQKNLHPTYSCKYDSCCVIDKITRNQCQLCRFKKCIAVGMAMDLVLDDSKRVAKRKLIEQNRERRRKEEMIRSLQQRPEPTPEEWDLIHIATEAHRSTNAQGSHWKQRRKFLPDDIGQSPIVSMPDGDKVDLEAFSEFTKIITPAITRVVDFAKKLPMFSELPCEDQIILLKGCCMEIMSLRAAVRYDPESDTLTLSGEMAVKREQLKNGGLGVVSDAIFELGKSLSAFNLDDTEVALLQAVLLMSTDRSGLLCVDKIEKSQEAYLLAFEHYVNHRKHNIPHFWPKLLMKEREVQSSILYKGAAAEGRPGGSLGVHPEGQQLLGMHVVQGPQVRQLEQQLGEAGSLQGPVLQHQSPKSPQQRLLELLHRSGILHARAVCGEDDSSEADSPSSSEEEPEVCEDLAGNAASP

Row | SMILES | outcome | AC50
1 | O=C(O)CCC(F)(F)C(F)(F)C(F)(F)C(F)(F)C(F)(F)C(F)(F)F | inactive | –
2 | FC(F)(F)N1C(F)(F)C(F)(F)OC(F)(F)C1(F)F | inactive | –
3 | CCOCCOCC | inactive | –
4 | CC1CCC(C(=O)O)CC1 (stereo not given) | inactive | –
5 | CC(C)(C)c1ccc(O)c(O)c1 | inactive | 34.1 µM (active)
6 | CC1COCc2cc3c(cc21)C(C)(C)C(C)C3(C)C (stereo not given) | inactive | –
7 | O=S(=O)(c1ccc(OCc2ccccc2)cc1)c1ccccc1O | inactive | –
8 | CCCCCCc1ccc(N)cc1 | inactive | –
9 | CCOC(=O)c1nc(C(Cl)(Cl)Cl)n(-c2ccc(Cl)cc2Cl)n1 | – | 2.11 µM (active)
10 | CS(=O)(=O)c1ccc([C@@H](CC2CCCC2)C(=O)Nc2cnccn2)cc1Cl | inactive | –
11 | O=C(c1cc(O)c(O)c(O)c1)c1ccc(O)c(O)c1O | inactive | –
12 | c1cnc2c(c1)ccc1cccnc12 | inactive | 26.6 µM (active)
13 | Cn1sccc1=O | inactive | –
14 | C=CC(=O)OCCN(CC)CC | inactive | –
15 | Cc1cc(Cc2cc(C)cc(C(C)(C)C)c2O)c(O)c(C(C)(C)C)c1 | inactive | –
16 | O=C1OC(=O)c2cc(-c3ccc4c(c3)C(=O)OC4=O)ccc21 | inactive | –
17 | FC1(F)C=CC(F)(F)C1(F)F | inactive | –
18 | FC(F)(F)C(F)(F)C(F)(F)Br | inactive | –
19 | CC1CNCC(C)O1 (stereo not given) | inactive | –

Row | SMILES | outcome | AC50
20 | O=C(Nc1cccc([N+](=O)[O-])c1)c1cc2ccccc2cc1O | – | 17.5 µM (active)
21 | CCCCCCCCC1CCC(=O)O1 (stereo not given) | inactive | –
22 | Cc1cccc2c1ccc1ccccc12 | inactive | –
23 | O=C(CC(=O)C(F)(F)C(F)(F)C(F)(F)F)c1cccs1 | inactive | –
24 | CCCCCCCCCCCCOC(=O)c1cc(O)c(O)c(O)c1 | inactive | –
25 | NNc1nc(-c2ccc([N+](=O)[O-])cc2)cs1 | – | 48.5 µM (active)
26 | FC(F)(F)C1(F)C(F)(F)C(F)(F)C(F)(F)C1(F)F | inactive | –
27 | O=c1cc(-c2ccccc2)oc2ccc3ccccc3c12 | inactive | –
28 | CCCCCCCCCCCC | inactive | –
29 | O=C(NCc1ncc(C(F)(F)F)cc1Cl)c1c(Cl)cccc1Cl | inactive | –
30 | CN(C)c1ccc(C(=C2C=CC(=[N+](C)C)C=C2)c2ccccc2)cc1 | inactive | –
31 | CC=O | inactive | –
32 | Clc1ccc(Nc2nnc(Cc3ccncc3)c3ccccc23)cc1 | inactive | –
33 | C=CC(=O)OCCC(F)(F)C(F)(F)C(F)(F)C(F)(F)C(F)(F)C(F)(F)F | inactive | –
34 | O=CC(F)(F)C(F)(F)C(F)(F)F | inactive | –
35 | CC(C)[C@@H]1CC[C@@H](C)C[C@H]1O | inactive | –
36 | Cc1ccc(C)c(S(=O)(=O)O)c1 | inactive | –
37 | O=C(O)C(F)(F)OC(F)(F)C(F)(F)OC(F)(F)C(F)(F)OC(F)(F)C(F)(F)C(F)(F)C(F)(F)F | inactive | –
38 | C/C=C/C(=O)C1=C(C)CCCC1(C)C | inactive | –
